A3G deaminase: APOBEC3G (human) deaminase inhibition; recombinant A3G, ssDNA deamination FAM/TAMRA fluorescence; inhibition, % at 20 µM; Q9HC16; 330,000 compounds, 0.28% hits;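 active means inhibition of at least 40% at 20 µM, with no more than 30% in the related APOBEC3A deaminase screen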;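 further: plate controls were DMSO wells with A3G for no effect and wells lacking A3G enzyme for full effect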
Target sequence (Q9HC16 whole entry, looked up): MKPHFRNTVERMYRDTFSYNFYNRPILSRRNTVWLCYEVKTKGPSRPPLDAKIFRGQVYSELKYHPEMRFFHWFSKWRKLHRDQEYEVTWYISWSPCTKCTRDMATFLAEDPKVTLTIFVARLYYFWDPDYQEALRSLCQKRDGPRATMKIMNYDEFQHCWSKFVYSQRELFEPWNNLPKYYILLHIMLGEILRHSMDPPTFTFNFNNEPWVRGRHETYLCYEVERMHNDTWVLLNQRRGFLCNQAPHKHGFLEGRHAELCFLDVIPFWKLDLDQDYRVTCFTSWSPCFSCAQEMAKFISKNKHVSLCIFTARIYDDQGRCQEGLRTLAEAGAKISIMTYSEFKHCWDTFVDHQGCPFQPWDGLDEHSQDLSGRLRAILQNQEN
PfG6PD inh: PfG6PD (Plasmodium falciparum) enzyme inhibition; 350,000 compounds, 0.78% hits; PfGluPho enzyme, NADPH resazurin-diaphorase fluorescence; inhibition, % at 20 µM;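 active means inhibition reaching at least a set limit at 20 µM in the primary screen, cut at about 59% in these data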;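 further: 0% = DMSO wells with substrate and 100% = DMSO wells lacking glucose-6-phosphate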
A3A deaminase: inhibitors of human APOBEC3A DNA deaminase; inhibition, % at 20 µM; 330,000 compounds, 0.41% hits; recombinant A3A, FAM/TAMRA ssDNA deamination fluorescence; AID 493011; P31941;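 active means at least 40% inhibition at 20 µM here, with at most 30% in a related deaminase screen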;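 further: plate controls were A3A with DMSO for no effect and wells lacking A3A enzyme for full effect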
Target sequence (P31941 whole entry, looked up): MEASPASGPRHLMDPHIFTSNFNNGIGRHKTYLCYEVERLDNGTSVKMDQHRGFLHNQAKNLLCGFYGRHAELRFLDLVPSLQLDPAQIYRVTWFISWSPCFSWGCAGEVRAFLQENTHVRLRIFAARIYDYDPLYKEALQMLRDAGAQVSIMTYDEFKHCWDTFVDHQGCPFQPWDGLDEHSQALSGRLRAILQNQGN
CR mimetic SO: yeast age-related superoxide inhibition as caloric restriction mimetic | 330,000 compounds, 0.18% hits | superoxide response (% of plate mean), % at 10 µM | S. cerevisiae aged cells, superoxide DHE fluorescence; stronger effect = lower value;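 active means superoxide response under a set limit, about three screen SD below normal, cut at about 65% in these data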;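 further: yeast aged for seven days with compound at 30 °C before DHE staining; 100% = average MFI of all compound-treated wells on the plate with controls excluded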
M18AAP inhibitor: blocks P. falciparum M18 aspartyl aminopeptidase; inhibition, % at 7.35 µM; AID 1822; 290,000 compounds, 1.2% hits; recombinant PfM18AAP, H-Glu-NHMec fluorogenic cleavage;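 active means inhibition above the campaign mean inhibition over all tested compounds plus 3 SD, cut at about 28% in these data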;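 further: 0% = plate median of test compound wells and 100% = 2 mM ZnCl2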
PfGluPho conf: PfG6PD inhibition, single-dose confirmed; shares compounds with PfG6PD inh; recombinant PfGluPho, NADPH-diaphorase-resazurin fluorescence; inhibition, % at 20 µM; 2,400 compounds, 34% hits; AID 504753;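 active means inhibition of at least 50% at 20 µM in any single replicate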;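 further: 0% = DMSO with substrate and 100% = DMSO lacking glucose-6-phosphate substrate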
Diaphorase 10uM: counter-screen for P. falciparum G6PD inhibitors: diaphorase inhibitors, oxidizers. shares compounds with PfG6PD inh. diaphorase-coupled resazurin reduction, fluorescence, NADPH 10 uM. inhibition, % at 20 µM. 820 compounds, 39% hits. AID 504862;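 active means average inhibition reaching 50% or more with the compound at 20 µM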;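 further: resorufin red fluorescence formed as diaphorase reduces resazurin using NADPH; 0% = DMSO with enzyme and 100% = DMSO without enzyme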
Diaph ctr 30uM: counter-screen for P. falciparum G6PD inhibitors: diaphorase inhibitors, oxidizers; Diaphorase/resazurin coupled assay, resorufin fluorescence, 30 uM NADPH; shares compounds with PfG6PD inh; inhibition, % at 20 µM; 820 compounds, 29% hits;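 active means inhibition averaging 50% or more, tested at 20 µM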;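 further: 0% = DMSO with enzyme and 100% = DMSO wells lacking diaphorase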
The depositor's hits bear a star; x = no result shown; ! = not confirmed by another sample. Most compounds without a hit are left out; they make up all but 2.4% or so of the library.

SMILES | A3G deaminase | PfG6PD inh | A3A deaminase | CR mimetic SO | M18AAP inhibitor | PfGluPho conf | others
Cc1c(CC(=O)O)c(=O)oc2cc(OCc3ccc(Br)cc3)ccc12 | -6.8 | -28.0 | -0.5 | 95.5 | -5.3 | x
CC1CCCCC12NC(=S)N(c1ccccc1)N2 (stereo unspecified) | 25.5 | 60.1* | -3.8 | 84.5 | -4.1 | -8.1
COc1cccc(C=Nc2cc(C(C)C)c(O)cc2C)c1O | x | 114.0* | x | x | x | 66.5* | Diaphorase 10uM=6.2;Diaph ctr 30uM=-0.9
O=C(Nc1nc2c(s1)CCCC2)c1ccc(Br)s1 | -6.0 | 68.4* | -3.1 | 107.4 | -3.0 | 26.1
CCCn1c(N)cc(=O)n(CCC)c1=O | -5.2 | 9.4 | -3.8 | 96.2 | -4.6 | x
COc1cccc(NC(=O)c2ccc(-c3ccc([N+](=O)[O-])cc3)o2)c1 | -8.4 | 63.6* | -1.0 | 82.8 | 1.8 | 5.8
Cc1nn(-c2ccccc2)c(C)c1/C=N/NC(=O)CSc1nnc(SCc2cccc3ccccc23)s1 | -2.0 | -5.2 | -1.2 | 85.3 | 1.7 | x
CN(C)c1ccc(C=c2c3cc(O)ccc3n3c2cc(-c2ccccc2)[n+]3C)cc1 | x | 82.5* | x | x | x | 88.7* | Diaphorase 10uM=35.0;Diaph ctr 30uM=31.5
O=C(Nc1nc2c(s1)CCCC2)c1ccc2ncsc2c1 | -4.5 | 65.2* | -2.1 | 101.9 | -0.4 | 9.2
Cc1cc(O)c(C(C)C)cc1N=Cc1ccc(N(C)C)cc1 | x | 105.9* | x | x | x | 83.3* | Diaphorase 10uM=86.8*;Diaph ctr 30uM=43.2
COc1ccc(C(c2sc3nc(C)nn3c2O)N2CCc3ccccc3C2)cc1 (stereo unspecified) | -3.7 | 59.1* | 1.3 | 135.1 | 13.3 | -21.5
C=C(C)CN=CC1(C)CCC(C)=CO1 (stereo unspecified) | x | -2.7 | x | x | x | x
CCOc1ccc(Cl)cc1S(=O)(=O)N1CCC(C(=O)NCc2ccncc2)CC1 | -0.4 | 4.8 | -3.0 | 113.1 | -3.8 | x
O=C(CN(Cc1ccc(Br)cc1)S(=O)(=O)c1ccccc1)NCc1cccnc1 | 2.1 | 63.4* | 0.5 | 97.4 | 1.0 | 27.1
CCCNC(=O)c1ccccc1NC(=O)c1ccccc1N(C)S(C)(=O)=O | 7.0 | -4.8 | 2.9 | 109.2 | 0.3 | x
c1ccc(OCc2nnc3n2N=C(c2ccccc2)CS3)cc1 | 38.4 | 100.4* | 4.1 | 106.0 | 11.0 | 57.8* | Diaphorase 10uM=41.0;Diaph ctr 30uM=29.1
Cc1cc(/C=N/NC(=O)c2ccncc2)c(C)n1-c1ccccc1 | -7.1 | 8.2 | -4.9 | 105.3 | 1.7 | x
Cc1nn(C(=O)CNS(=O)(=O)c2ccccc2)c(C)c1Sc1ccc(Cl)cc1 | 0.8 | 80.1* | 5.4 | 85.5 | -8.3 | 20.2
Cc1noc(C)c1COC(=O)C1CCN(S(=O)(=O)c2ccc(F)cc2)CC1 | -9.2 | -4.8 | -2.6 | 98.2 | x | x
O=C(N/N=C\c1ccc(-c2ccc([N+](=O)[O-])cc2)o1)c1ccc2c(c1)OCO2 | -2.1 | -4.0 | 1.5 | 88.9 | -3.4 | x
Cn1cc(S(=O)(=O)CC(=O)N2CCc3ccccc32)c2ccccc21 | 1.7 | 74.3* | 6.0 | 96.0 | -1.3 | 53.4* | Diaphorase 10uM=48.8;Diaph ctr 30uM=45.6
CCC(CCNC(=O)c1ccccc1)(CCNC(=O)c1ccccc1)[N+](=O)[O-] | x | -8.9 | x | x | x | x
CCOC(=O)C1=C(C)Nc2ncnn2C1c1ccc(N(C)C)cc1 (stereo unspecified) | -0.8 | 60.9*! | 2.2 | 114.3 | 5.7 | 29.3
Brc1cccc(-c2nnc(SCc3nc4ccccc4[nH]3)o2)c1 | 3.9 | 60.1* | 1.4 | 99.1 | -0.6 | 13.1
N#Cc1cc2ccc(N3CCOCC3)cc2cc1C#N | 0.3 | 63.4* | 0.4 | 96.1 | -6.2 | 28.6
SMILES | A3G deaminase | PfG6PD inh | A3A deaminase | CR mimetic SO | M18AAP inhibitor | PfGluPho conf | others
CCSc1nc2c([nH]1)c(=O)n(C)c(=S)n2C | x | 62.1* | x | x | x | 40.9
COC(=O)[C@H](CC(C)C)N(Cc1ccccc1)S(=O)(=O)N(Cc1ccc(OC)cc1)[C@@H](CC(C)C)C(=O)OC | -6.5 | 28.4 | -2.9 | 86.0 | x | x
COc1ccc(-c2nc(N)ncc2-c2ccccc2OC)c(O)c1 | -6.4 | 73.5* | -3.5 | 102.1 | -1.9 | 34.1
Cc1cc2nc(-c3ccc(SCc4ccc(C(=O)O)cc4)nc3)[nH]c2cc1C | x | 72.0* | x | 102.4 | 0.9 | 29.6
Cc1ccc(-c2c3c([nH]c(=S)c2C#N)CCCC3)o1 | 48.7 | 59.4* | 30.4 | 112.8 | 30.9* | 34.4
Cc1cc(NC(=O)Cc2ccccc2[N+](=O)[O-])no1 | 1.4 | 1.8 | -4.1 | 98.8 | -3.1 | x
O=C(/C=C/c1ccccc1)Nc1scc(-c2ccccc2)c1C(=O)O | x | 60.6* | x | x | -0.1 | 25.9
O=C(C(=Cc1ccccc1)CN1CCCCC1)c1ccccc1 | x | 9.1 | x | x | x | x
COc1ccc(NC(=O)c2cc3ccccn3n2)cc1 | -4.9 | 63.6* | -1.8 | 90.0 | 7.3 | 33.3
Cc1nc(Nc2cnc(/C=C/c3cc(C(=O)Nc4cccc(C(F)(F)F)c4)ccc3C)cn2)cc(N2CCNCC2)n1 | -4.0 | 62.3* | -0.2 | 99.3 | 16.9 | -12.3
CC(=O)OC(C(=O)Nc1nccs1)c1ccccc1 (stereo unspecified) | -7.2 | -15.9 | -3.5 | 89.4 | 3.5 | x
Cc1cc(C)nc(NNS(=O)(=O)c2ccc(Cl)cc2)n1 | 8.3 | 59.2* | 3.5 | 103.6 | x | 13.3
Cc1nc(COC(=O)c2cc(O)c3ccccc3c2O)cs1 | x | 91.8* | x | x | 13.7 | 54.9* | Diaphorase 10uM=-11.1;Diaph ctr 30uM=-2.6
Cc1cc(N)c2cc(NC(=O)/C=C/c3ccccc3Cl)ccc2n1 | -13.2 | 60.4* | 7.4 | 87.3 | -3.0 | 0.7
COc1cc(OC)cc(-c2c(-c3cccs3)c3cc(-c4ccn[nH]4)ccc3n2C)c1 | -12.6 | -5.8 | -4.0 | 79.8 | x | x
Cc1cc(NC(=O)CCC(=O)N(CC(=O)NCC2CCCO2)c2ccc(C(C)C)cc2)no1 (stereo unspecified) | -2.2 | -6.4 | 1.2 | 92.4 | -2.5 | x
CC(=O)c1ccc(NC(=O)C2Cc3ccccc3CN2C(=O)c2ccccc2)cc1 (stereo unspecified) | -5.4 | 67.9* | -1.2 | 91.4 | -0.5 | 37.3
COc1ccccc1CN(C)C(=O)c1ccc(S(=O)(=O)Nc2c(C)n(C)n(-c3ccccc3)c2=O)cc1 | -7.8 | -17.7 | -1.6 | 88.9 | x | x
CC(C)(C)c1ccc(C(=O)Nc2sc3c(c2C(=O)O)CCC3)cc1 | -6.4 | 76.0* | -3.7 | 113.3 | -7.6 | 58.8* | Diaphorase 10uM=33.9;Diaph ctr 30uM=14.6
Cc1ccc(C(=O)Nc2ccc(O)cc2C(=O)O)cc1 | -5.6 | 65.5* | -0.5 | 103.0 | -4.9 | 39.2
Cc1c(O)ccc2c(CN3CCN(Cc4ccccc4)CC3)cc(=O)oc12 | -3.5 | -24.4 | -1.4 | 101.9 | -0.7 | x
On1onc2c3cc(-c4ccccc4)nc3ccc21 | -8.4 | 89.6* | -0.4 | 90.8 | 6.5 | 7.4
Cc1ccccc1Cn1cnc2c(cnn2C(C)(C)C)c1=O | -4.1 | -6.5 | -3.2 | 92.5 | 6.5 | x
Cc1cc(OCC(=O)Nc2ccc(CN3CCOCC3)cc2)c2c(C)c(C)c(=O)oc2c1 | -5.0 | -1.4 | -5.1 | 92.2 | -2.2 | x
CCCOc1cc(NCc2ccccc2)c2ncn(C(C)C)c2c1 | -9.1 | 77.4* | -6.9 | 106.5 | x | 32.8
Cc1cc(S(=O)(=O)NCC(c2ccc3c(c2)OCO3)N2CCOCC2)ccc1F (stereo unspecified) | -6.5 | -7.0 | -2.9 | 99.5 | x | x

Compound activity as filed in PubChem BioAssay.
